Bioassay records from PubChem BioAssay.
The entries come from a sample that favours hits as a whole.
TbREL1 primary: TbREL1 inhibition, primary screen | P86926 | TbREL1 RNA ligation, FRET fluorescence | inhibition, % at 9.66 µM | 0.49% of 89,000 active | AID 1117264;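 active means inhibition above the mean inhibition across all screened compounds plus 3 SD, cut at about 11% in these data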
Target sequence (P86926 whole entry, looked up): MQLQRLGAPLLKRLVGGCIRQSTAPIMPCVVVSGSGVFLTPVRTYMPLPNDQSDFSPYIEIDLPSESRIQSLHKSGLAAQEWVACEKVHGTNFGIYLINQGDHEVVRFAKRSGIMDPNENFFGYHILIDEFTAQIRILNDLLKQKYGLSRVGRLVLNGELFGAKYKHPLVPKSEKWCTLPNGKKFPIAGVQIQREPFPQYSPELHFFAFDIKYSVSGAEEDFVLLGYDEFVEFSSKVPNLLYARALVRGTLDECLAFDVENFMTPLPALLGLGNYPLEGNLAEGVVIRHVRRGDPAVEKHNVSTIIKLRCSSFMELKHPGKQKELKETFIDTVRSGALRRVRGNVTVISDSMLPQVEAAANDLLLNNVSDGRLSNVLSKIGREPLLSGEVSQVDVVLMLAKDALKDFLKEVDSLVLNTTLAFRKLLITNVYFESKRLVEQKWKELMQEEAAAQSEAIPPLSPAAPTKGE
TbREL1 conf: TbREL1 inhibition, confirmation. inhibition, % at 9.66 µM. shares compounds with TbREL1 primary. TbREL1 RNA ligation, FRET fluorescence. 37% of 390 active. AID 1117282;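 active means mean inhibition across replicates above a set limit taken from the earlier primary screen, cut at about 11% in these data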
Each line names hits and unclear results; the compound was inactive in the other large screens (follow-up assays come after a bar, where shown).

CCc1ccc2nc(N(CCCN(C)C)C(=O)c3ccc(S(=O)(=O)N4CCCC4)cc3)sc2c1	none
COC(=O)c1ccc(Cn2cc([N+](=O)[O-])cn2)cc1	none
Cc1ccc2nc(SC(C(=O)Nc3ccc(F)cc3)c3ccccc3)[nH]c2c1 (stereo unspecified)	none
CC(C)c1nnc(NC(=O)CCC(=O)NCc2ccc3c(c2)OCO3)s1	TbREL1 primary 18 | TbREL1 conf inactive
COc1cc(CN2CCCC(CO)(Cc3ccccc3C)C2)cc2c1OCO2 (stereo unspecified)	none
CCN(c1ccccc1)S(=O)(=O)c1ccc(C(=O)N(CCCN(C)C)c2nc3c(C)cccc3s2)cc1	TbREL1 primary 13 | TbREL1 conf 11
CC1=NN(c2ccccc2)C(=O)/C1=C/N(C)C	TbREL1 primary 12 | TbREL1 conf inactive
COc1ccc(C[C@H]2CN3C(=NC[C@@H]3Cc3ccccc3)N2CCNC(=O)CCC2CCCCC2)cc1	TbREL1 primary 21 | TbREL1 conf 18
O=S(=O)(c1cccc(-c2nnc(-c3cccnc3)o2)c1)N1CCCCC1	none
O=C(Cc1cccc(F)c1F)NC1CCCN(Cc2ccc(Cl)cc2)C1 (stereo unspecified)	none
CCOC(=O)C1CCN(C(=O)C(CCSC)NC(=O)COc2ccccc2)CC1 (stereo unspecified)	none
Cc1ccc(OCC(O)Cn2c(=N)n(CCN3CCCCC3)c3ccccc32)cc1 (stereo unspecified)	none
Cc1cc(C)c2sc(N(CCCN(C)C)C(=O)c3ccc(Br)s3)nc2c1	none
Cn1c(CN2CCCCC2)nc2cc(NC(=O)c3ccc(F)cc3)ccc21	none
O=C(COC(=O)C1CCC1)Nc1ccc(OC(F)F)cc1	none
CCN(Cc1ccccc1)S(=O)(=O)c1ccc(C(=O)N(CCCN(C)C)c2nc3c(F)cccc3s2)cc1	TbREL1 primary 28 | TbREL1 conf inactive
CCN(CC(=O)Nc1cccc(OC)c1)C(=O)c1cccc(S(=O)(=O)N2CCc3ccccc32)c1	none
CN1CCN(C(=O)/C=C/c2cn(-c3ccccc3)nc2-c2ccc3c(c2)OCCO3)CC1	none
COc1ccc(-c2c(O)c(C#N)c(-c3ccccc3)n(-c3ccc(OC)cc3)c2=O)cc1	none
O=C(O)CC(O)C(=O)O (stereo unspecified)	none
COc1ccc(-n2nc(C(=O)NCC(=O)NCCCN3CCOCC3)c3ccccc3c2=O)c(OC)c1	none
CCOc1ccc2nc(N(CCN(CC)CC)C(=O)c3ccc([N+](=O)[O-])cc3)sc2c1	none
Cc1ccc(S(=O)(=O)N2CCN=C2SCc2ccc(Cl)c(Cl)c2)cc1	none
O=C(O)CCCc1nc2ccccc2s1	none
COC(=O)CN1C(=O)[C@H]2[C@@H](c3ccc(C)o3)N3C(=O)CN(CCO)C(=O)[C@@]3(C)[C@H]2C1=O	none
CN(C)CCCN(C(=O)c1ccc(S(=O)(=O)N2CCCC2)cc1)c1nc2ccc(Br)cc2s1	none
CCCCCC[N+](C)(C)CC/C=C1/c2ccccc2Sc2ccc(Cl)cc21	TbREL1 primary 14 | TbREL1 conf 14
COc1ccc(OC)c(S(=O)(=O)N2CCCCC2C(=O)N2CCN(c3ccc(F)cc3)CC2)c1 (stereo unspecified)	none
O=C(COC(=O)/C=C/C(=O)N1CCN(c2ccccc2)CC1)NC(c1ccccc1)c1ccccc1	none
O=C(CCCOC(=O)c1cccnc1Cl)c1ccc(Br)cc1	none
Cc1nc(Cl)cc(N/N=C/c2ccc(O)cc2)n1	none
Nc1c(N(CCC2=CCCCC2)C(=O)COc2ccc(F)cc2Cl)c(=O)[nH]c(=O)n1Cc1ccccc1	none
Cc1ccc(C[n+]2cc(-c3ccc(Cl)cc3)n3c2CCC3)cc1	none
O=C(COc1ccccc1)Nc1c(Cl)ccc2nsnc12	none
CC(=O)c1ccc(Nc2ccc(-c3ccccc3F)nn2)cc1	TbREL1 primary 13 | TbREL1 conf inactive
COc1cccc(C(=O)NCCS(=O)(=O)NC(C)CCc2ccccc2)c1 (stereo unspecified)	TbREL1 primary 14 | TbREL1 conf 11
COc1ccc(C[C@H]2CN3C(=NC[C@@H]3C(C)C)N2C[C@H](C)NC(=O)c2ccc(C)c(Br)c2)cc1	TbREL1 primary 13 | TbREL1 conf 20
Cc1ccc(C(=O)N/C(=C\c2ccc(-c3cccc([N+](=O)[O-])c3)o2)C(=O)NC(C)(C)C)cc1	none
c1ccc(-c2c(-c3ccccc3)n(Cc3ccco3)c3ncnc(NCCCn4ccnc4)c23)cc1	none
O=C(CCC1CCCCC1)NCCN1C2=NC[C@H](Cc3ccc(O)cc3)N2C[C@H]1Cc1ccc(O)cc1	none
CCn1c2ccccc2c2cc(NC(=O)CSc3nnc(-c4ccccc4OC)n3N)ccc21	none
C#CCOCCOCCOCCNc1nc(N2CCN(C(=O)[C@H]([C@@H](C)CC)n3cc([C@@H](N)Cc4ccc(O)cc4)nn3)CC2)nc(N2CCN(C(=O)[C@H]([C@@H](C)CC)n3cc([C@@H](N)Cc4ccc(O)cc4)nn3)CC2)n1	none
O=C(c1ccc2c3c(cccc13)CC2)C1CCCN(Cc2ccncc2)C1 (stereo unspecified)	none
Cc1cc(C)c2sc(N(CCN(C)C)C(=O)c3c(F)cccc3F)nc2c1	none
CCC1CCCCN1S(=O)(=O)c1ccccc1[N+](=O)[O-] (stereo unspecified)	none
COc1ccc(C2=NN(Cc3c(F)cccc3Cl)C(=O)CC2)cc1	none
CCOc1ccc(C(=O)NCC(=O)NCC(c2ccc(OC)cc2)N2CCCC2)cc1 (stereo unspecified)	none
O=C(c1cccnc1)N1CCN(Cc2cccc(Br)c2)CC1	TbREL1 primary 11 | TbREL1 conf inactive
COc1ccc(-c2csc(Nc3ccccc3)[n+]2CC(O)c2ccc([N+](=O)[O-])cc2)cc1 (stereo unspecified)	none
O=C(COC(=O)c1cc(=O)c2ccccc2o1)NC1CCCCC1	none
CCOC(=O)c1nn(-c2ccc(Cl)cc2)c2nnc(Cc3ccc(C)cc3)c(=O)n12	none
Cc1ccc(C(=O)N[C@@H](C)CN2C3=NC[C@H](C(C)C)N3C[C@H]2Cc2ccc(O)cc2)cc1Br	none
